This note sets out measurements from PubChem BioAssay (NCATS).

Assay [1] concerns the target Lysosomal acid glucosylceramidase (Homo sapiens) (UniProt P04062). Description: Glucocerebrosidase-p2 (AID 348; in the data active means potency below about 10 µM; further: potency means the concentration at half of the fitted maximal effect). The following applies: purified GBA, blue fluorogenic substrate, 40 min. The method in brief:
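Compounds titrated from 0.6 nM upwards against 0.2 nM enzyme in pH 5.9 citric acid/KH2PO4, taurocholate, tween-20; blue fluorogenic substrate 80 uM, 40 min room temperature, stopped and read Ex 365/Em 440 for AC50.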

The target of assay [2] is Cytochrome P450 1A2 (Homo sapiens) (UniProt P05177). Description: p450-cyp1a2 (AID 410; calls by dose curve; further: potency means the concentration at half of the fitted maximal effect;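 on activity change, negative = inhibition: -100% = full effect of reference inhibitor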). Particulars: recombinant CYP1A2, luciferin-ME demethylation, luminescence; series mostly up to 11.4 µM. The procedure, abridged: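 Human CYP1A2 (20nM) demethylated Luciferin-ME at its Km (100uM) in 100mM KPO4. After 10 min compound preincubation, NADPH regeneration ran the reaction 60 min at room temperature. Luciferin was read by luminescence, normalized to 57 uM furafylline.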
Sequence of Cytochrome P450 1A2 (Homo sapiens) (P05177 whole entry, looked up): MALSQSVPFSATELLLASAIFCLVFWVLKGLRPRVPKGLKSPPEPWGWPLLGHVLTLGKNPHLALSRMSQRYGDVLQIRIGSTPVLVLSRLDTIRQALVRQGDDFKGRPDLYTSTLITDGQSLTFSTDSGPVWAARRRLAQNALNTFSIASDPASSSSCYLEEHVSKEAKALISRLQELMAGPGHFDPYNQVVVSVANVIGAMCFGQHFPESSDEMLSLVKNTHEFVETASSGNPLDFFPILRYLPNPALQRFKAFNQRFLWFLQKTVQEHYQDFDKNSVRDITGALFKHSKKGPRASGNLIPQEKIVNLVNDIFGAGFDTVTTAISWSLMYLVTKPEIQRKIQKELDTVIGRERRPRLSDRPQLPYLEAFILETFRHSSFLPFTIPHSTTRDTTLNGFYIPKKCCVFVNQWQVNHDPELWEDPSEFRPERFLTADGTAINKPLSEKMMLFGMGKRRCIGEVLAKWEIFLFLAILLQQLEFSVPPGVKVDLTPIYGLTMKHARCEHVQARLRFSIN

Assay [3] in a line: NFAT Signaling Pathway (AID 444).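 Further: carbachol stimulus at about its EC50 of 1 µM final; on the % scale 0 is the no-effect control and ±100 the full control effect.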 The following applies: Jurkat NFAT-bla M1, carbachol, beta-lactamase ratio, 5 h; at 7.69 µM (top of the series) unless noted. The procedure, abridged:
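Jurkat cells with NFAT-driven β-lactamase reporter and co-expressed M1 receptor, stimulated with carbachol (final 1 uM, ~EC50), compound titration, 5 h at 37 °C. CCF4 loaded 1 h at RT; 460/530 nm ratio gave %activity and AC50.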

Assay [4] can be described thus: Stat Signaling Pathway (AID 446).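 Further: ME-180 cervical cancer cells given 40 pM IL-6 alongside compound; SIE-controlled beta-lactamase reporter measured as 460/530 nm FRET emission ratio; on the % scale 0 is the no-effect control and ±100 the full control effect.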 Particulars: ME-180 SIE beta-lactamase reporter, IL-6 stimulated, 5 h; at 7.69 µM (top of the series) unless noted. The procedure, abridged: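 ME-180 cells carrying a SIE-driven beta-lactamase reporter are stimulated with 40 pM IL-6 for 5 h at 37C in the presence of compound. The 460/530 nm FRET substrate ratio is read after 2.5 h at RT. Data are normalised to 300 pM IL-6 and to 125 nM JAK inhibitor controls.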

For assay [5], the target named is Glucocorticoid receptor (Homo sapiens) (UniProt P04150). Description: GR-GFP Redistribution (AID 450;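 active means compounds whose dose series gives a full or clear partial fitted curve of increased nuclear translocation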; further: potency means the concentration at half of the fitted maximal effect). The following applies: U2OS GR-GFP nuclear translocation, laser cytometry, 2 h.
Sequence of Glucocorticoid receptor (Homo sapiens) (P04150 whole entry, looked up): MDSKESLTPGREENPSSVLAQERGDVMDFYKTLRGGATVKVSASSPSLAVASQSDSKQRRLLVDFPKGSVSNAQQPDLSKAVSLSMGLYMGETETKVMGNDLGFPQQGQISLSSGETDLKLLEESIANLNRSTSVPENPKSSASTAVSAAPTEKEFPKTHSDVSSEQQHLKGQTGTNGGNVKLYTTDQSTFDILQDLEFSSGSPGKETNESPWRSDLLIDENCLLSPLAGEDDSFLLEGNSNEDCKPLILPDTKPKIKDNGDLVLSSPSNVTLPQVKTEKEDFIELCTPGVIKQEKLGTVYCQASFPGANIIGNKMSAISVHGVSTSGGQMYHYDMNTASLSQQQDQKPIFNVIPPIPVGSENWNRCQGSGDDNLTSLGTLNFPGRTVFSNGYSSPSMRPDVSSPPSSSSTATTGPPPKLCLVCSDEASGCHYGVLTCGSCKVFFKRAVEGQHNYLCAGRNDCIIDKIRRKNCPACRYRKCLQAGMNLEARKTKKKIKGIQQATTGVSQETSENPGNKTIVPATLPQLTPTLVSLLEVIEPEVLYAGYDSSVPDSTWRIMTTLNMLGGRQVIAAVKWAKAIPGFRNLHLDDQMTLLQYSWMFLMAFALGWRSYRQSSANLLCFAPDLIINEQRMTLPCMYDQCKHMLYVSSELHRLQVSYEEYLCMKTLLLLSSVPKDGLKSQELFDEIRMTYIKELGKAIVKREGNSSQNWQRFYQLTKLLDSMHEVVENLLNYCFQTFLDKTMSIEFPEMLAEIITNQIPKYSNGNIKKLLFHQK
Assay [6] has the same target. Nature of the assay: GR-EFC Redistribution (AID 451; calls by dose curve; further: potency means the concentration at half of the fitted maximal effect). Particulars: CHO-K1 GR-EFC translocation, beta-gal luminescence, 2 h. The procedure, abridged:
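CHO-K1 cells expressing nuclear EA and GR-ED fragments of b-gal; compounds titrated up to 46 uM final, 2 h at 37 C. GR nuclear translocation read as complemented b-gal luminescence after 1 h RT detection.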

In assay [7] the target is Mitogen-activated protein kinase 10 (Mus musculus) (UniProt Q61831). Nature of the assay: JNK3 AlphaScreen Assay (AID 530).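 Further: kinase came from lysate of stimulated human HepG2 cells; signal reports phosphorylation of biotinylated GST-cJun 1-79 at Ser73 with 10 µM ATP; on the % scale 0 is the no-effect control and ±100 the full control effect.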 Particulars: JNK3 lysate, c-Jun phosphorylation; series mostly up to 11.4 µM. The method in brief: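 qHTS format: compounds tested as titrations against IL-1beta/TNF-alpha-activated HepG2 lysate JNK3 with biotin-GST-cJun substrate and 10 uM ATP at room temperature. Loss of anti-phospho-cJun AlphaScreen signal indicates inhibition.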
For orientation: In Alpha technology, singlet oxygen from a donor bead excites a nearby acceptor bead.

A short description of assay [8]: AP1 Signaling Pathway (AID 357).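 Further: ME-180 reporter cells stimulated with EGF at its EC50 level; on the % scale 0 is the no-effect control and ±100 the full control effect.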 The following applies: ME-180 AP-1-bla reporter, EGF-induced, beta-lactamase ratio, 5 h; at 7.69 µM (top of the series) unless noted. The method in brief:
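Cells are seeded overnight, exposed to compound titrations and an EC50 level of EGF for 5 hours at 37 °C, then loaded with CCF4 dye for 2.5 hours. Beta-lactamase activity under the AP-1 element is read as a blue/green ratio.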

For assay [9], the target named is 3',5'-cyclic-AMP phosphodiesterase 4B (Homo sapiens) (UniProt Q07343). Description: qHTS Assay for Inhibitors of PDE-IV (AID 607; active means well fitted activation curve with a large enough effect in the main read-out, with a control signal flat, not every such curve was filed as active; further: % of control where 0% means no effect). Particulars: HEK293 ACTOne CNG channel cells, membrane potential fluorescence; series mostly up to 22.9 µM. The method in brief:
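HEK293 ACTOne cells with CNG channel (1000/well), endogenous PDE4; membrane potential dye, compounds up to 22.9 uM final. Fluorescence Ex 535/Em 590; RO 20-1724 (100 uM final) as reference.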
On the technique in general: In qHTS, concentration-response curves come from the screen itself.

Assay [10] addresses Cytochrome P450 2D6 (Homo sapiens) (UniProt P10635). Nature of the assay: qHTS Assay for Inhibitors and Substrates of Cytochrome P450 2D6 (AID 891; active means well fitted inhibition curve with a large enough effect; further: potency means the concentration at half of the fitted maximal effect; nearly all actives have a fitted effect of over 60% in size). The following applies: recombinant CYP2D6, luciferin-ME EGE luminescence; series mostly up to 11.4 µM. The method in brief: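 Human CYP2D6 (5 nM) with 30 uM Luciferin-ME EGE (at Km) in 100 mM KPO4, compound preincubated 10 min, then NADPH regeneration system for 60 min at room temperature. Luciferin read by luminescence; normalized to 1.43 uM quinidine.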

The nature of assay [11]: qHTS Assay for Identification of Small Molecule Agonists for Hypoxia Response Element Signaling Pathway (AID 914; active means well fitted activation curve with a large enough effect in the signal ratio, with a control signal flat, not every such curve was filed as active; the % refers to the signal ratio; further: % of control where 0% means no effect). Particulars: ME-180 (cervical carcinoma) HRE-bla reporter, beta-lactamase ratio, CoCl2, 17 h; activation: active compounds read high. The procedure, abridged: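 Reporter activity (beta-lactamase, CCF4 460nm/530nm ratio) in HRE-bla ME-180 cells is recorded after 17 h compound exposure with EC50 CoCl2 at 37 degrees Celsius. AC50 values come from titration data.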

Assay [12] deals with Cytochrome P450 2C19 (Homo sapiens) (UniProt P33261). Description: qHTS Assay for Inhibitors and Substrates of Cytochrome P450 2C19 (AID 899; active means well fitted inhibition curve with a large enough effect; further: potency means the concentration at half of the fitted maximal effect; nearly all actives have a fitted effect of over 60% in size). Particulars: recombinant CYP2C19, luciferin-H EGE luminescence; series mostly up to 11.4 µM. The procedure, abridged: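 5 nM human CYP2C19 with 10uM Luciferin-H EGE (at KM) in 50mM KPO4, compound preincubated 10 min at 37C, then NADPH regeneration for 60 min at 37C. Luciferin read by luminescence after detection reagent; normalized to 57uM ketoconazole as full inhibition.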
Sequence of Cytochrome P450 2C19 (Homo sapiens) (P33261 whole entry, looked up): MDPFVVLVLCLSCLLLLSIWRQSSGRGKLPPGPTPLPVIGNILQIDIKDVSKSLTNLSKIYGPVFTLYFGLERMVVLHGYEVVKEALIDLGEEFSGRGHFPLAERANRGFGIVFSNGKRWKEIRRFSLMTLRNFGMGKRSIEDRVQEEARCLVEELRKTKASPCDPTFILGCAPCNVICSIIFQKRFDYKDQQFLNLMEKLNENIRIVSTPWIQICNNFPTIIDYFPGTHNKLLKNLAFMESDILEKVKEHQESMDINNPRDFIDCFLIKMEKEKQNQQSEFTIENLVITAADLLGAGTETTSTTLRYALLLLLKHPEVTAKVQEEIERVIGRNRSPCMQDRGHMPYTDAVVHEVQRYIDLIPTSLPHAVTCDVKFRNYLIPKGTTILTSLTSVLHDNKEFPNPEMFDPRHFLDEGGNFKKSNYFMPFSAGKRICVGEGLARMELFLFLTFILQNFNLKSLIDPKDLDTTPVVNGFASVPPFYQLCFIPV

SMILES strings stand for the structures. Unmarked numbers belong to inactive results. Inconclusive results are not listed. The source made the active and inactive calls. Unless noted, the call rests on the fitted dose curve; in most records, active means well fitted curve in either direction with a large enough effect (not every such curve was filed as active); inconclusive means small, poorly fitted or top-dose-only effect, or another doubt; inactive means flat fitted curve, though single readings scatter.

Sequence of Lysosomal acid glucosylceramidase (Homo sapiens) (P04062 whole entry, looked up): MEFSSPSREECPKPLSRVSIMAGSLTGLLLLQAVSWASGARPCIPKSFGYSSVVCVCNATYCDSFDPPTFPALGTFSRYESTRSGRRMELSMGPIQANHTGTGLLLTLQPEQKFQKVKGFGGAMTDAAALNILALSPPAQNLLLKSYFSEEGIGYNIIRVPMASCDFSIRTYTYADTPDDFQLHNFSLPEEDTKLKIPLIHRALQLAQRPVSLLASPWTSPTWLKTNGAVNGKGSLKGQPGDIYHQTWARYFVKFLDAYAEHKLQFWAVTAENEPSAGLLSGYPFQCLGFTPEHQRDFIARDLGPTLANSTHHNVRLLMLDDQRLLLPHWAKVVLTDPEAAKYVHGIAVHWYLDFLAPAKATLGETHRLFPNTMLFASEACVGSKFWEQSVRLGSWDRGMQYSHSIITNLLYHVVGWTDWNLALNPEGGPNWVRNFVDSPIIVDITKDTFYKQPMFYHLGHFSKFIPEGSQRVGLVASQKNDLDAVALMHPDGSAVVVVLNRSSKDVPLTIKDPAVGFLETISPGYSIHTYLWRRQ
Sequence of 3',5'-cyclic-AMP phosphodiesterase 4B (Homo sapiens) (Q07343 whole entry, looked up): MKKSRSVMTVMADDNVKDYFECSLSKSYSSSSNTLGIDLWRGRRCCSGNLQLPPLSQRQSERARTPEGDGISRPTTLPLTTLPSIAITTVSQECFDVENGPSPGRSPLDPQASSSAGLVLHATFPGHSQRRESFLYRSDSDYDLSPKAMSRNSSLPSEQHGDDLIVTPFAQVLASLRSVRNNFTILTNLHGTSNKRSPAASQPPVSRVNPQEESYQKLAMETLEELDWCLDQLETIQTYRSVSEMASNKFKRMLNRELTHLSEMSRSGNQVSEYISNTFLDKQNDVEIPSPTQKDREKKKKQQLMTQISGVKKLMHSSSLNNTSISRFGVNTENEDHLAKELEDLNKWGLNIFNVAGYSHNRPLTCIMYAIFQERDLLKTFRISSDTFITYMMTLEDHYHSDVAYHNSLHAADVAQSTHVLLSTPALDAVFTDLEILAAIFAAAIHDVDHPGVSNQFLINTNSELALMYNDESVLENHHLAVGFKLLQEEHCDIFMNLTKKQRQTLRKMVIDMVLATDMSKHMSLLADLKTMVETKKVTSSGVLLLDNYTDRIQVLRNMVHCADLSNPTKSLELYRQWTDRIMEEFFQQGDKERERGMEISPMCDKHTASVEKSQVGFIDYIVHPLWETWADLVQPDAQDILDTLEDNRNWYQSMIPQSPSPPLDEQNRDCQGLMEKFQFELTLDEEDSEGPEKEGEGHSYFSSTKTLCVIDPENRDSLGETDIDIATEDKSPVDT
Sequence of Cytochrome P450 2D6 (Homo sapiens) (P10635 whole entry, looked up): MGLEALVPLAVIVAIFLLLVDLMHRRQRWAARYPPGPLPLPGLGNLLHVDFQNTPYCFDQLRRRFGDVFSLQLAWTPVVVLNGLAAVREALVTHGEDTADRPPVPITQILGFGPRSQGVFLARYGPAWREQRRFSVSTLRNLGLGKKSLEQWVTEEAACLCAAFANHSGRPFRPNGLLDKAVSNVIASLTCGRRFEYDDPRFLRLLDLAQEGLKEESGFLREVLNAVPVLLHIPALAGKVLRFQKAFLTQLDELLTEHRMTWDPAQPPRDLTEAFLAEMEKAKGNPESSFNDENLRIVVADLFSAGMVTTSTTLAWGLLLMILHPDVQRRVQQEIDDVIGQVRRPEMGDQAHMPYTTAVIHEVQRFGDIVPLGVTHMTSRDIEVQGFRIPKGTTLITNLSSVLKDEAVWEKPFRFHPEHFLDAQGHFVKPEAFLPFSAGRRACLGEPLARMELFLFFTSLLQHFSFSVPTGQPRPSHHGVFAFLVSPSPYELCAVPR

`CN(C)Cc1cc(O)c(O)c(CN(C)C)c1`: the values for the Potency in assay [1], in assay [5] and in assay [6] were more than 11.4 µM, more than 46 µM and more than 9.22 µM, respectively. For the same molecule, the Potency entry in assay [2] and in assay [7] was “inactive” in each case. Also, the activity change, negative = inhibition in assay [3] was 3.49%. The activity, negative = inhibition in assay [4] is 2.92%.
Turning to `c1ccc(CN2CC[C@@H](CNc3ncnc4ccccc34)C2)cc1`, the Potency in assay [1] was more than 11.4 µM; in assay [5] it was more than 46 µM; in [6], more than 9.22 µM; in assay [10], 0.794 µM (active). In assay [8], the activity change, negative = inhibition was 3.93%. Besides, the activity, negative = inhibition in assay [4] is 8.92%. Moreover, the Potency entry in assay [7] and in assay [9] was “inactive” throughout.
Consider `CC1CCN(CC[S-])CC1.O.O.[Cl][Pt]`, for which the Potency was more than 11.4 µM in assay [1], more than 46 µM in assay [5] and more than 9.22 µM in assay [6]. Further, the activity change, negative = inhibition in assay [8] is 29.8%. Besides, the Potency result in assay [7] and in assay [9] was “inactive” in each case.
Turning to `CC(C)(C)c1ccc(O)c(CN(Cc2cc(C(C)(C)C)ccc2O)c2ccccc2)c1`, the Potency in [1] is more than 11.4 µM; in assay [5] it was more than 46 µM; in [6], more than 9.22 µM. Besides, in [8], the activity change, negative = inhibition is 4.11%. Moreover, the activity, negative = inhibition in [4] is 2.48%. Besides, the Potency result in assay [7] and in assay [9] was “inactive” throughout. For the same molecule, the activation in assay [11] was 12.3%.
On to `CN(C)C(=O)C1CCN(Cc2c[nH]c3ccccc23)CC1`, for which the values for the Potency in assay [1], in assay [5] and in assay [6] were more than 11.4 µM, more than 46 µM and more than 9.22 µM, respectively. The activity change, negative = inhibition in assay [8] is -1.75%. Further, the activity, negative = inhibition in [4] is -4.74%. The Potency entry in assay [7] and in [9] was “inactive” throughout. Further, the activation in [11] was 16.5%.
`CC(=O)NC1=C(OS(=O)(=O)c2ccc(C)cc2)CN(C)C1=O`: the Potency in assay [1] was more than 11.4 µM; in [5], more than 46 µM; in [6], more than 9.22 µM. Besides, in [8], the activity change, negative = inhibition is 24.1%. For the same molecule, the activity, negative = inhibition in assay [4] is -10.5%. The Potency entry in assay [7] and in assay [9] was “inactive” in each case.
With `COc1ccc(NCc2c(O)ccc3ccccc23)cc1`, the results for the Potency in assay [1], in [5] and in [6] were more than 11.4 µM, more than 46 µM and more than 9.22 µM, respectively. In addition, in [8], the activity change, negative = inhibition is -6.4%. Moreover, in assay [4], the activity, negative = inhibition was -5.4%. Besides, the Potency entry in assay [7] and in assay [9] was “inactive” in each case.
`Oc1c(C(O)(c2ccccc2)c2ccc3ccccc3c2O)ccc2ccccc12`: the Potency was more than 11.4 µM in assay [1]; 1 µM (active) in assay [2]; more than 46 µM in assay [5]; more than 9.22 µM in assay [6]; 0.794 µM (active) in assay [12]. Further, in assay [4], the activity, negative = inhibition is -10.4%. Also, the Potency result in [9] was “inactive”.
With `COc1ccc(C(=O)[C@H](Br)[C@H](Br)C(=O)O)cc1`, the Potency was more than 11.4 µM in assay [1], 3.98 µM (active) in assay [2], more than 46 µM in [5] and more than 9.22 µM in [6]. Further, the Potency result in assay [7] and in [9] was “inactive” throughout.
